Data as given in PubChem BioAssay AID488895 (Broad Institute, 2010).
Where “and” joins values, the source holds several entries; their conditions need not be identical. Equal values may be shown once. In all, about 340,000 compounds went through this assay and about 120 (0.035%) were called active.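 How the source made its calls: active means mean replicate inhibition at least 50% and at least half of replicates individually reaching 50%; inconclusive means only one of the two criteria met; inactive means neither criterion met.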 The sample as a whole holds a higher share of actives than the screen did.

Test: E. coli Tat export inhibitors, primary screen, MC4100, TorA-mCherry reporter, fluorescence, single point (AID 488895);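 further: exported cargo escapes ClpAP degradation while cytoplasmic cargo is degraded and loses fluorescence; 0% = median of neutral control wells and 100% = median of NaSCN control wells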
Conditions: at 10 µM, active compounds read high

Compound | inhibition
C=C1c2c(Cl)ccc(O)c2C(O)=C2C(=O)[C@]3(O)C(O)=C(C(N)=O)C(=O)[C@@H](N(C)C)[C@@H]3[C@@H](O)C12 (some centres undefined) | 28.9% (inactive)
Cc1cc(C(F)F)n2nc(C(=O)Nc3ccc(S(=O)(=O)NC45CC6CC(CC(C6)C4)C5)cc3)nc2n1 | 10.1% (inactive)
CNC(=O)c1nnc(Cc2ccc(Cl)cc2)o1 | -1.7% (inactive)
CCn1c(SCC(=O)c2ccc(Cl)s2)nnc1-c1cccs1 | -0.241% (inactive)
COc1ccc2c3c1O[C@H]1C[C@@H](O)C=C[C@@]31CCN(C)C2 | -6.89% (inactive)
CC(=O)N1CCN(CC(c2ccccc2)c2ccccc2)CC1 | -7.44% (inactive)
CC(C)C(=O)Nc1ccc2c(c1)oc1ccccc12 | -2.62% (inactive)
O=C(c1cn(-c2ccccc2)nc1-c1cccnc1)N1CCN(S(=O)(=O)c2ccccc2F)CC1 | 7.82% (inactive)
CC1Sc2ccc(C(=O)NCc3ccccc3Cl)cc2NC1=O (centres undefined) | -5.09% (inactive)
COc1ccc(CNC(=O)C(NS(=O)(=O)c2cccc3nsnc23)C(C)C)cc1 (centres undefined) | -12.3% (inactive)
Cc1ccc(S(=O)(=O)N2CCN(C(=O)COC(=O)CNC(=O)c3ccc(C(C)(C)C)cc3)CC2)c(C)c1 | 6.64% (inactive)
O=[N+]([O-])c1ncc(Br)cc1Nc1ccccc1 | -4.47% (inactive)
O=S(=O)(c1ccc(F)cc1)n1ccc(-c2cnc(-c3ccccc3)s2)n1 | 1.96% (inactive)
Cn1c(=O)c(C(=O)Nc2ncccn2)c(O)c2ccccc21 | -0.24% (inactive)
O=C(NC(C(=O)NCCN1CCOCC1)C12CC3CC(CC(C3)C1)C2)C1CCCCC1 (centres undefined) | 6.49% (inactive)
CCN(C(=O)c1cc([N+](=O)[O-])ccc1NCc1cccnc1)c1ccccc1 | -1.18% (inactive)
CCSc1sc(CC)cc1C=O | -5.06% (inactive)
Cc1noc(C)c1CSCC(=O)Nc1ccc(Br)cc1Cl | -0.881% (inactive)
CCC(=O)N1c2ccccc2NC2=C(C(=O)CCC2)C1c1ccco1 (centres undefined) | -4.89% (inactive)
CN1CC(=O)N=C1N | -7.3% (inactive) and -13.2% (inactive)
CC(C#N)OC(=O)c1cccnc1SCC(=O)Nc1ccc2c(c1)OCO2 (centres undefined) | -6.97% (inactive)
COc1ccccc1NC(=S)N1CCN(c2ccc(F)cc2)CC1 | 1.21% (inactive)
C=CCSC(CC)(CC)C(N)=O | -4.28% (inactive)

Compound | inhibition
CCNC(=O)CC1C(=O)N(c2ccc(OC)cc2)C(=S)N1CCc1ccncc1 (centres undefined) | 5.06% (inactive)
Cn1c(SCC(=O)N2CCCCC2)nc2c(c1=O)SCC2 | 1.18% (inactive)
CN(CCc1ccccc1)C(=O)c1cccc(NC(=O)Cc2cccc(NC(=O)C3CCCN(C(=O)C4CCC4)C3)c2)c1 (centres undefined) | 2.65% (inactive)
CC(NC(=O)COc1cccnc1[N+](=O)[O-])c1ccc(Cl)cc1Cl (centres undefined) | -4.49% (inactive)
CN1CCN(S(=O)(=O)c2ccc(N3CCN(c4ccccc4O)CC3)c([N+](=O)[O-])c2)CC1 | -4.89% (inactive)
COc1cc2c(cc1OC)C(c1ccccc1Br)NC(=O)C2 (centres undefined) | 4.97% (inactive)
CN(CC1CCCO1)S(=O)(=O)c1ccc(C(=O)Nc2ccc([N+](=O)[O-])cc2)cc1 (centres undefined) | -6.82% (inactive)
O=P(O)(CP(=O)(c1ccccc1)c1ccccc1)c1ccccc1O | -10.9% (inactive)
O=C(NCc1ccccc1)c1onc(CSc2ccncc2)c1C(=O)NCc1ccccc1 | 4.39% (inactive)
Cc1cc(S(=O)(=O)NCc2ccccn2)c(Cl)cc1Cl | -16.8% (inactive)
CC(C)c1ccc(NC(=O)C2CCCN(S(=O)(=O)c3cccnc3)C2)cc1 (centres undefined) | -2.58% (inactive)
CS(=O)(=O)N(CC(=O)N1CCOCC1)c1ccc2c3c(cccc13)CC2 | 2.34% (inactive)
CCc1nc(C)cn1S(=O)(=O)c1cc([N+](=O)[O-])ccc1Cl | -13.2% (inactive)
COc1ccc(Br)cc1/C=N/Nc1ccc(S(=O)(=O)Nc2ccccc2C(=O)O)cc1[N+](=O)[O-] | -2.56% (inactive)
O=C1C=C(c2cccc(Br)c2)C[C@@H](c2ccc(F)cc2)C1 | 18.1% (inactive)
CC(=O)c1ccc(NC(=O)C(C)OC(=O)c2ccc(NS(=O)(=O)c3ccc4[nH]c(=O)[nH]c4c3)cc2)cc1 (centres undefined) | -1.62% (inactive)
CCc1ccccc1N1C(=O)C2C3CC(=O)C(c4ccccc43)C2C1=O (centres undefined) | -1.63% (inactive)
COC(=O)c1cc2n(n1)CCCNC2=O | -2.39% (inactive)
CC(=O)NC(=S)NNC(=O)c1ccc(Br)cc1 | 10.8% (inactive)
O=C(Cc1ccccc1F)NC1CCSc2ccccc21 (centres undefined) | -4.99% (inactive)
CCn1cc(S(=O)(=O)c2cccc(C)c2)c(=O)c2cc(F)c(N3CCN(C)CC3)cc21 | -3.59% (inactive)
CC(=O)N1CCSc2ccc(S(=O)(=O)N3CCC(C)CC3)cc21 | 2.03% (inactive)
CC1CN(C(=S)Nc2ccccc2F)CC(C)O1 (centres undefined) | 6.69% (inactive)

Compound | inhibition
CC(N)C12CC3CC(CC(O)(C3)C1)C2 (centres undefined) | -2.5% (inactive)
CCn1cc(C(=O)NCCC(=O)NCCO)c(=O)c2cc3c(cc21)OCO3 | 0.475% (inactive)
Cc1c(C)c2cc3c4c(oc3c(C)c2oc1=O)CCCC4 | -3.36% (inactive)
COc1cc(C2C(C#N)=C(C)NC3=C2C(=O)CC(C)(C)C3)ccc1O (centres undefined) | 4.04% (inactive)
CCCCCCn1cc(C(=O)O)c(=O)c2cc(F)c(N3CCCCC3)cc21 | 4.11% (inactive)
CN(C(=O)CN(CCO)CC(=O)N(C)C(C)(C)Cc1ccccc1)C(C)(C)Cc1ccccc1 | 19.2% (inactive)
O=C1NCCn2nc3ccccc3c21 | -31.2% (inactive)
Cc1noc(C)c1COc1cccc(C(=O)Nc2cccnc2)c1 | 11.3% (inactive)
COc1ccc(-c2nn(C)c(=O)c3ccccc23)cc1CNC(=O)C1CCCCC1 | 5.51% (inactive)
COc1ccc(C(=O)N/N=C(\C)CC(=O)Nc2ccc(Cl)cn2)cc1 | -26.7% (inactive)
O=C(O)c1ccccc1OCc1ccccc1Cl | -2.88% (inactive)
Cn1ccc(=Nc2ccc(NC(=O)c3ccc(N=c4ccn(C)c5ccc([N+](=O)[O-])cc45)cc3)cc2)cc1 | 112% (active)
NC(=O)C[C@@H]1NC(=O)CNC(=O)c2cc([N+](=O)[O-])cc(I)c2NCCC(C(N)=O)NC1=O (some centres undefined) | -3.55% (inactive)
CN1CCN(c2cc3c(cc2F)c(=O)c(C(=O)O)cn3CCF)CC1 | 81.7% (active)
COc1ccccc1N1CCN(C(=O)C2Cc3ccccc3CN2C(=O)c2ccco2)CC1 (centres undefined) | -8.37% (inactive)
CCn1ccnc1CN(C)C(=O)c1ccc2nc(Cc3ccc(OC)cc3)oc2c1 | -0.56% (inactive)
COc1ccc(-c2nonc2NC(=O)c2oc3ccc(F)cc3c2C)cc1OC | -6.3% (inactive)
COc1cc(OC)cc(C(=O)NC2CCN(C(=O)N3c4ccccc4Sc4ccccc43)CC2)c1 | 9.12% (inactive)
Cn1c(SCC(=O)N2CCCC2)nnc1-c1ccc2c(c1)OCO2 | -0.749% (inactive)
COc1ccccc1NC(=O)COC(=O)Cc1ccc(S(=O)(=O)N2CCCCC2)s1 | -5.48% (inactive)
C[n+]1ccccc1C1CCCC/C1=N\Nc1ccc([N+](=O)[O-])cc1[N+](=O)[O-] (centres undefined) | -6.35% (inactive)
Cc1cc(C)c(OCCN2CC(C)OC(C)C2)c(Br)c1 (centres undefined) | 24.1% (inactive)
CC(CCN1CCN=C1N(C)C)c1ccccc1 (centres undefined) | 1.28% (inactive)

Compound | inhibition
COc1cc(C2OC(c3cc(OC)c(OC)c(OC)c3)C(C)C2C)cc(OC)c1OC (centres undefined) | -3.59% (inactive)
CCc1c(O)cc2n(c1=O)-c1ccccc1C2(C)C | -2.57% (inactive)
COc1ccc(NC(=O)c2cc([N+](=O)[O-])ccc2NC(=O)CNC2CCCCC2C)c(OC)c1 (centres undefined) | 3.4% (inactive)
Cc1nn(C)c(Oc2ccc(Cl)cc2)c1C=O | -0.515% (inactive)
Cc1ccc(CSCC2Nc3ccc(C(=O)N4CCN(c5ccc(F)cc5)CC4)cc3NC2=O)cc1 (centres undefined) | -4.6% (inactive)
O=S1(=O)CCO[C@H]2Cc3ccccc3[C@H]2N1Cc1ccccc1 | -48.1% (inactive)
CCCCCCCCCCCCC(NC(C)=O)(C(=O)OCC)C(=O)OCC | 7.11% (inactive)
COc1cccc(C(C(=O)NC2CCCC2)N(C(=O)c2ccco2)c2cccc(C(C)=O)c2)c1OC (centres undefined) | 7.67% (inactive)
Cn1c(SCC(=O)NC2CCCCC2)nnc1-c1cc2ccccc2o1 | 1.56% (inactive)
COCCNc1nc(N)c([N+](=O)[O-])c(NCCO)n1 | -3.96% (inactive)
Cc1noc(C)c1CCC(=O)O | 1.5% (inactive)
CCOC(=O)N1CCN(C(=O)c2ccccc2N(Cc2ccccc2)S(=O)(=O)c2ccc(OC)cc2)CC1 | -2.32% (inactive)
COC(=O)C1CCN(CC(N)=O)CC1 | -3.53% (inactive)
COCCCNC(=O)CCc1nc2cccnc2n1Cc1ccc(OC)cc1 | 5.25% (inactive)
CC1CCCN(C(=O)c2ccc3c(c2)C(=O)N(CCC2=CCCCC2)C3=O)C1 (centres undefined) | 5.37% (inactive)
Cc1ccc(NC(=S)N(CCN(C)C)Cc2cccs2)cc1C | -0.631% (inactive)
CCOC(=O)N1CCC(N2Cc3cccc(C(=O)Nc4c(C)cccc4CC)c3C2=O)CC1 | 14.7% (inactive)
COCCCn1c(SCc2cccc(OC)c2)nc2cc(OC)c(OC)cc2c1=N | 8.62% (inactive)
O=C(O)CCCn1cc(NC(=O)COc2cccc(Cl)c2)cn1 | -4.8% (inactive)
Cc1ccc(NC(=S)NC(NC(=O)Cc2cccc3ccccc23)C(Cl)(Cl)Cl)cc1 (centres undefined) | -13% (inactive)
